Laboratory results reported in PubChem BioAssay.
Calls of active or inactive are those of the source. Unless noted, no rule for the calls is given here.

Legend:
[1] = HepG2 liver cancer cell viability effects, profiling panel, resazurin fluorescence, 24 h, PK04 Diversity Set (AID 1172); conditions: higher = more signal
[2] = basal S. cerevisiae growth modulation, no modifier, primary screen, OD600, strain BY4716, 24 h, basal condition (AID 1173); conditions: OD600, 24 h, higher = more signal, called active from +8 up or from −8 down
[3] = MM1S myeloma cell viability, profiling panel, resazurin fluorescence, basal, 24 h, PK04 Diversity Set (AID 1174); conditions: higher = more signal, called active from +8 up or from −8 down;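 also: MM1S multiple myeloma cell line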
[4] = biological target: Dihydroorotate dehydrogenase (quinone), mitochondrial (Plasmodium falciparum (isolate 3D7)) (UniProt Q08210); assay: PfDHODH enzyme inhibitors, primary screen, biochemical, C-terminal His tag, absorbance 600 nm (AID 1175); conditions: DCIP absorbance 600 nm, higher = more signal, called active from +8 up or from −8 down;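 also: recombinant parasite enzyme with a five histidine tag at its C terminus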
Sequence of Dihydroorotate dehydrogenase (quinone), mitochondrial (Plasmodium falciparum (isolate 3D7)) (Q08210 whole entry, looked up): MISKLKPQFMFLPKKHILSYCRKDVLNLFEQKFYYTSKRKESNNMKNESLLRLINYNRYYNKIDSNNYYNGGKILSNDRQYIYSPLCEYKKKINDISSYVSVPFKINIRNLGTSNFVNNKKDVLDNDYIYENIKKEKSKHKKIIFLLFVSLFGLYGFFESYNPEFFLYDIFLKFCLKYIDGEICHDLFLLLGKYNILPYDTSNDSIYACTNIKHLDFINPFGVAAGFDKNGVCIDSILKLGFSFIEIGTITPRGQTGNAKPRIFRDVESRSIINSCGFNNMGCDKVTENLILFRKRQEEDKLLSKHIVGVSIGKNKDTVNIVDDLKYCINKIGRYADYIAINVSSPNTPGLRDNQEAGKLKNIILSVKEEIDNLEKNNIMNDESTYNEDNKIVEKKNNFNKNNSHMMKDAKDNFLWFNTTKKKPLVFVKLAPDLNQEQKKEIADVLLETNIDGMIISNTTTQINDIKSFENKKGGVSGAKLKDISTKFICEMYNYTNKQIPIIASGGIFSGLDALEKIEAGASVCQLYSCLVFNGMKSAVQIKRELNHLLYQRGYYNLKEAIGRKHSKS

[5] = P. aeruginosa biofilm formation inhibitors, primary screen, strain PAO1, LB-PBS medium, absorbance 600 nm (AID 1176); conditions: P. aeruginosa PAO1 growth/biofilm, A600, 12 h; higher = more signal
[6] = S. cerevisiae RM11-1a growth modifiers, primary screen, strain RM11-1a, OD600, basal, 24 h (AID 1177); conditions: OD600, 24 h, higher = more signal, called active from +8 up or from −8 down;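 also: cultures grown under basal conditions with no added stressor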
[7] = E. coli acrAB mutant growth effects, primary screen, E. coli filamentation inducers, strain DRC39, OD650, 24 h (AID 1178); conditions: higher = more signal, called active from +8 up or from −8 down;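 also: growth measured as culture turbidity by optical density at 650 nm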
[8] = E. coli acrAB mutant growth effects, primary screen, E. coli filamentation inducers, strain DRC39, OD650, 48 h (AID 1179);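 also: screen aims at cell division blockers that make cells filament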; conditions: E. coli DRC39 delta-acrAB growth, higher = more signal, called active from +8 up or from −8 down
[9] = RPMI8226 myeloma cell viability, profiling panel, resazurin fluorescence, basal, 24 h, PK04 Diversity Set (AID 1180); conditions: higher = more signal;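 also: RPMI8826 multiple myeloma cell line at 5000 cells per well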
[10] = biological target: E3 ubiquitin-protein ligase XIAP (Homo sapiens) (UniProt P98170); assay: XIAP binders, primary screen, biophysical, small-molecule microarray, fluorescence 635 nm (AID 1181); conditions: small-molecule microarray binding, higher = more signal;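 also: score merges 667 nm emission and signal to noise over triplicate slides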
Sequence of E3 ubiquitin-protein ligase XIAP (Homo sapiens) (P98170 whole entry, looked up): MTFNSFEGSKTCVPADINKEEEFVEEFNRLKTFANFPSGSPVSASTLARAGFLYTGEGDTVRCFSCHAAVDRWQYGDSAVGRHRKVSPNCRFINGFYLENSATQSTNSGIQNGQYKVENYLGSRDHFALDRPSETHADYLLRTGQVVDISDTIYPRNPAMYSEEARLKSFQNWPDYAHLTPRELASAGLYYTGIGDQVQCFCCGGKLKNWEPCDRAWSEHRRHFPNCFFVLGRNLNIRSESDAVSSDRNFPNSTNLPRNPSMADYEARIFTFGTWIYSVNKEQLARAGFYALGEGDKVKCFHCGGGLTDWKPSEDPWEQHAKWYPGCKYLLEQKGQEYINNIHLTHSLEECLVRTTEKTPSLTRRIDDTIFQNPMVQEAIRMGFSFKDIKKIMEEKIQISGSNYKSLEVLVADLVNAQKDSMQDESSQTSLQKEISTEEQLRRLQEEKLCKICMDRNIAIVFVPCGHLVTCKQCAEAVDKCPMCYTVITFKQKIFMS

[11] = system: XIP peptide (Xip251-270) binding; assay: small-molecule binders of XIP peptide, primary screen, biochemical, small-molecule microarray, fluorescence 635/667 nm, 0.1 µg/mL protein (AID 1182); conditions: fluorescent protein binding, 635 nm, higher = more signal, called active from +8 up or from −8 down
XIP peptide (Xip251-270) = assay: small-molecule binders of XIP peptide, primary screen, biochemical, small-molecule microarray, fluorescence 635/667 nm, 0.5 µg/mL protein (AID 1183); conditions: small-molecule microarray binding, fluorescence 635 nm; higher = more signal
[12] = Plasmodium falciparum growth inhibition, primary screen, strain 3D7, DAPI fluorescence, 100 nL (AID 1184);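 also: parasites grown inside human red blood cells in medium with human serum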; conditions: P. falciparum 3D7 growth, 3 d, higher = more signal
[13] = biological target: Homeobox protein Hox-A13 (Mus musculus) (UniProt Q62424); assay: inhibitors of HoxA13-DNA binding, primary screen, biochemical, fluorescence polarization, labeled oligonucleotide (AID 1185); conditions: 15 min, higher = more signal, called active from +8 up or from −8 down
Sequence of Homeobox protein Hox-A13 (Mus musculus) (Q62424 whole entry, looked up): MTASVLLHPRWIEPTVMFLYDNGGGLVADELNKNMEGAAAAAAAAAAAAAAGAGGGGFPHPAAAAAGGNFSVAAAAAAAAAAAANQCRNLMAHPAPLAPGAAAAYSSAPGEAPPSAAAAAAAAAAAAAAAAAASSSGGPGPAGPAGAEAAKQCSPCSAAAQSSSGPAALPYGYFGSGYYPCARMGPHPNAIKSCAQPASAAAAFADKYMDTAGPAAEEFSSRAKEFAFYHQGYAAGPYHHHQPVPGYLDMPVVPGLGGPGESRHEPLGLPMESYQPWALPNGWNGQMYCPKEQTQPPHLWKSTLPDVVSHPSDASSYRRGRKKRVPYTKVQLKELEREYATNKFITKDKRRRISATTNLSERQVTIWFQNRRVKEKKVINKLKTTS

[14] = inhibitors of hydroxyurea-induced Chk1 phosphorylation, primary screen, imaging, HeLa, phospho-Chk1 antibody, percent positive cells (AID 1186); conditions: hydroxyurea-induced phospho-Chk1 immunofluorescence imaging, higher = more signal
[15] = inhibitors of hydroxyurea-induced Chk1 phosphorylation, primary screen, imaging, HeLa, phospho-Chk1 nuclear intensity (AID 1187); conditions: hydroxyurea-induced phospho-Chk1 immunofluorescence imaging, higher = more signal

SMILES | z-score [1] | z-score [2] | z-score [3] | composite z-score [4] | z-score [5] | z-score [6] | z-score [7] | z-score [8] | z-score [9] | composite z-score [10] | composite z-score [11] | composite z-score (XIP peptide (Xip251-270)) | z-score [12] | z-score [13] | z-score [14] | z-score [15]
CCCCC(O)C1C=CC2C(=O)N(C3CCCCC3)C(=O)C2N1Nc1ccc(OC)cc1 (stereo not drawn) | -0.414 | -2.57 (inactive) | -0.496 (inactive) | 1.12 (inactive) | 0.89 (inactive) | 0.669 (inactive) | -1.01 (inactive) | -0.584 (inactive) | -0.369 | 0.0617 | 0.222 (inactive) | 0.808 | -0.265 | -3.58 (inactive) | 0.895 (inactive) | 0.719 (inactive)
CC(C)C[C@@H]1NC(=O)[C@H]2C[C@@H](C(=O)NCCCCCNC(=O)CS)[C@@H](c3cccc(OCCO)c3)N2C1=O | 0.265 | -0.45 (inactive) | -0.229 (inactive) | 0.0225 (inactive) | 0.326 (inactive) | -0.0734 (inactive) | 0.346 (inactive) | -0.663 (inactive) | -0.492 | 0.379 | 1.38 (inactive) | 0.713 | -0.159 | -3.89 (inactive) | -0.351 (inactive) | 0.184 (inactive)
COc1ccccc1CN1C(=O)c2ccccc2[C@@H](C(=O)NCCN2CCOCC2)[C@@H]1c1ccc(CO)cc1 | 0.505 | -0.248 (inactive) | -0.0527 (inactive) | 0.249 (inactive) | 1.56 (inactive) | -0.0436 (inactive) | 0.187 (inactive) | -0.0251 (inactive) | 0.154 | 0.101 | -0.0758 (inactive) | 0.853 | -1.86 | -4.64 (inactive) | 0.193 (inactive) | 0.531 (inactive)
C=C[C@@H](COC(C)=O)N(Cc1ccc([N+](=O)[O-])cc1)S(=O)(=O)c1ccc(Br)cc1 | 0.835 | -0.367 (inactive) | 0.417 (inactive) | -1.01 (inactive) | -0.801 (inactive) | 1.19 (inactive) | 1.01 (inactive) | 0.469 (inactive) | 1.49 | 0.0345 | 0.13 (inactive) | 0.656 | 0.242 | -3.25 (inactive) | -0.617 (inactive) | -0.411 (inactive)
C=CCC(OC(C)=O)[C@@H]1[C@@H](N(Cc2ccc(-c3ccccc3)cc2)C(=O)Cc2ccc(OC)cc2)c2cc(OCCCO)ccc2N1C(=O)c1ccc2ccccc2n1 (stereo partly drawn) | 0.0252 | -0.594 (inactive) | 0.525 (inactive) | -0.574 (inactive) | -0.24 (inactive) | -1.15 (inactive) | 1.29 (inactive) | 0.644 (inactive) | 1.07 | -0.266 | 0.0404 (inactive) | 0.219 | -2.87 | -1.25 (inactive) | -0.0117 (inactive) | 0.336 (inactive)
C=CC(COC(C)=O)NS(=O)(=O)c1ccc(Br)cc1 (stereo not drawn) | -0.233 | -2.68 (inactive) | 0.364 (inactive) | -0.287 (inactive) | 0.212 (inactive) | -0.406 (inactive) | -0.909 (inactive) | -1.05 (inactive) | 0.404 | -0.338 | 0.264 (inactive) | 0.231 | 1.95 | -0.546 (inactive) | 0.363 (inactive) | 0.253 (inactive)
CCOC(=O)C1=C[C@@H](C(C)C)N(S(=O)(=O)c2ccc(C)cc2)[C@H]1c1ccc(C(C)C)cc1 | 0.346 | 1.05 (inactive) | 0.52 (inactive) | -1.11 (inactive) | -0.281 (inactive) | 0.55 (inactive) | -0.558 (inactive) | 0.399 (inactive) | 0.548 | -0.192 | 0.306 (inactive) | -0.109 | -1.46 | -0.549 (inactive) | 0.25 (inactive) | 0.478 (inactive)
COc1ccc([Si](C)(C)[C@H]2[C@H](CCn3cc([C@H](O)c4ccccc4)nn3)O[C@@]3(C(=O)N(Cc4cccc(N5CCC5=O)c4)c4ccccc43)[C@@H]2C)cc1 | 0.429 | -1.53 (inactive) | -0.85 (inactive) | -1.21 (inactive) | 1.59 (inactive) | -0.101 (inactive) | 0.898 (inactive) | 1.02 (inactive) | 0.388 | 0.166 | 0.275 (inactive) | 0.444 | -1.98 | -2.56 (inactive) | -1.17 (inactive) | -0.364 (inactive)
NCCCCCCNC(=O)[C@H]1C[C@H]2C(=O)NCC(=O)N2[C@H]1c1cccc(OCCO)c1 | 0.583 | -1.42 (inactive) | 0.724 (inactive) | -0.42 (inactive) | -0.475 (inactive) | -0.689 (inactive) | 1.42 (inactive) | 1.61 (inactive) | 1.08 | 0.0785 | 2.26 (inactive) | 0.814 | 0.005 | -2.07 (inactive) | 0.234 (inactive) | 0.495 (inactive)
O=C1C[C@@](C(=O)NC2CC2)(c2ccc([N+](=O)[O-])cc2)[C@@H](c2ccc(CO)cc2)N1CC12CC3CC(CC(C3)C1)C2 | -0.494 | -0.369 (inactive) | -2.23 (inactive) | 0.117 (inactive) | -0.273 (inactive) | 0.0982 (inactive) | -0.284 (inactive) | 0.466 (inactive) | -3.25 | 0.0975 | -0.181 (inactive) | 0.611 | -0.909 | -5.08 (inactive) | -0.635 (inactive) | -0.617 (inactive)
CC(C)C(O)C1C=CC2C(=O)N(c3ccccc3)C(=O)C2N1Nc1ccc(C#N)cc1 (stereo not drawn) | -1.45 | -2.14 (inactive) | -1.66 (inactive) | -1.02 (inactive) | 1.11 (inactive) | -0.0111 (inactive) | -0.718 (inactive) | 0.0323 (inactive) | -0.47 | 0.0073 | 0.613 (inactive) | 0.748 | 0.207 | -2.61 (inactive) | -0.877 (inactive) | -0.419 (inactive)
COC(=O)c1ccc(C23CC2(C(NP(=O)(c2ccccc2)c2ccccc2)c2ccccc2)C3)cc1 (stereo not drawn) | -0.402 | -1.17 (inactive) | -0.941 (inactive) | -1.13 (inactive) | 0.287 (inactive) | -3.39 (inactive) | -0.29 (inactive) | -0.16 (inactive) | -0.122 | -0.126 | 0.946 (inactive) | 0.474 | -1.35 | -3.76 (inactive) | -1.54 (inactive) | -1.34 (inactive)
COCCOC(=O)N1C(=O)[C@@]2(c3cc(C#CC4(O)CCCCCC4)ccc31)[C@H](C(=O)N1CCCCCCC1)[C@H]1C(=O)O[C@H](c3ccccc3)[C@H](c3ccccc3)N1[C@@H]2c1ccccc1OCCO | -0.449 | 0.71 (inactive) | -0.297 (inactive) | 0.969 (inactive) | 1.07 (inactive) | 2.36 (inactive) | -1.49 (inactive) | -1.16 (inactive) | -0.432 | 0.026 | -0.0713 (inactive) | 0.762 | -2.39 | 3.19 (inactive) | -0.0968 (inactive) | 0.298 (inactive)
CC(C)C[C@@H]1NC(=O)[C@H]2C[C@@H](C(=O)NCCCCCCNC(=O)CS)[C@@H](c3cccc(OCCO)c3)N2C1=O | 0.808 | -0.632 (inactive) | 0.259 (inactive) | -0.625 (inactive) | -0.145 (inactive) | 0.652 (inactive) | 0.941 (inactive) | 1.08 (inactive) | -0.258 | 0.356 | 0.821 (inactive) | 0.792 | -0.0202 | -2.77 (inactive) | 0.0162 (inactive) | 0.12 (inactive)
CCC(CC)C(O)C1C=CC2C(=O)N(c3ccccc3)C(=O)C2N1Nc1ccc(C#N)cc1 (stereo not drawn) | -0.813 | -0.174 (inactive) | -0.253 (inactive) | -1.69 (inactive) | 1.55 (inactive) | -0.358 (inactive) | -0.698 (inactive) | 0.133 (inactive) | -0.308 | -0.101 | 0.132 (inactive) | 0.799 | 0.324 | -1.39 (inactive) | 0.288 (inactive) | 0.192 (inactive)
NC(=O)NCC#Cc1ccc2c(c1)[C@]1(C(=O)N2)[C@H](C(=O)N2CCCCCCC2)[C@H]2C(=O)O[C@H](c3ccccc3)[C@H](c3ccccc3)N2[C@@H]1c1ccc(OCCO)cc1 | -0.3 | 1.84 (inactive) | -0.36 (inactive) | 0.835 (inactive) | 2.1 (inactive) | 2.12 (inactive) | 0.049 (inactive) | -0.318 (inactive) | -0.831 | 0.0368 | 0.98 (inactive) | 0.246 | -0.922 | -15.8 (active) | 0.109 (inactive) | 0.309 (inactive)
Cc1cc(C)c(C(O)C2C=CC3C(=O)N(C)C(=O)C3N2Nc2ccccc2)c(C)c1 (stereo not drawn) | -1.03 | -0.0657 (inactive) | -1.1 (inactive) | 0.0016 (inactive) | 0.944 (inactive) | -0.362 (inactive) | -0.709 (inactive) | -0.456 (inactive) | -1.46 | 0.372 | -0.0222 (inactive) | 0.794 | 0.642 | -2.71 (inactive) | 0.195 (inactive) | -0.137 (inactive)
[N-]=[N+]=NCc1ccccc1C[C@]1(C(=O)NCCN2CCOCC2)N=C(c2ccc(OCCCO)cc2)O[C@H]1c1ccccc1N=[N+]=[N-] | -0.854 | -0.318 (inactive) | -0.739 (inactive) | 0.345 (inactive) | 1.57 (inactive) | 0.145 (inactive) | 1.73 (inactive) | 1.08 (inactive) | -1.85 | 0.317 | 0.281 (inactive) | 0.614 | -2.1 | -1.02 (inactive) | -0.2 (inactive) | 0.0241 (inactive)
